# According to PMC11062922 (Nature Chemical Biology, 2023):
# Read-outs that look alike come from different tables or passages of the source.
# Columns and labels:
# Settings in all cases: read-out: apparent Kd, n = 1
# [1] = test system: ACVR1
# [2] = test system: CDK6
# [3] = test system: CLK1
# [4] = test system: MAP2K1
# [5] = compound concentrations:100 nM and 1000 nM (sheet 'Lestaurtinib' of Supplementary Table 1),run:Lestaurtinib_02422_R1,Plate:MR006
# [6] = compound concentrations:100 nM and 1000 nM (sheet 'Lestaurtinib' of Supplementary Table 1),run:Lestaurtinib_02443_R3,Plate:MR009
# [7] = compound concentrations:100 nM and 1000 nM (sheet 'Lestaurtinib' of Supplementary Table 1),run:Lestaurtinib_02572_R1,Plate:MR015
# [8] = compound concentrations:100 nM and 1000 nM (sheet 'Lestaurtinib' of Supplementary Table 1),run:Lestaurtinib_02577_R1,Plate:MR016
# [9] = compound concentrations:100 nM and 1000 nM (sheet 'Lestaurtinib' of Supplementary Table 1),run:Lestaurtinib_02584_R3,Plate:MR017
# [10] = compound concentrations:100 nM and 1000 nM (sheet 'Lestaurtinib' of Supplementary Table 1),run:Lestaurtinib_02748_R1,Plate:MR024
# [11] = compound concentrations:100 nM and 1000 nM (sheet 'Lestaurtinib' of Supplementary Table 1),run:Lestaurtinib_02766_R3,Plate:MR027
# [12] = compound concentrations:100 nM and 1000 nM (sheet 'Lestaurtinib' of Supplementary Table 1),run:Lestaurtinib_02896_R1,Plate:MR030
# [13] = compound concentrations:100 nM and 1000 nM (sheet 'Lestaurtinib' of Supplementary Table 1),run:Lestaurtinib_02367_R1,Plate:MR003
# [14] = compound concentrations:100 nM and 1000 nM (sheet 'Lestaurtinib' of Supplementary Table 1),run:Lestaurtinib_02381_R1,Plate:MR004
# [15] = compound concentrations:100 nM and 1000 nM (sheet 'Lestaurtinib' of Supplementary Table 1),run:Lestaurtinib_02496_R3,Plate:MR013
# [16] = compound concentrations:100 nM and 1000 nM (sheet 'Lestaurtinib' of Supplementary Table 1),run:Lestaurtinib_02765_R3,Plate:MR026
# [17] = compound concentrations:100 nM and 1000 nM (sheet 'Lestaurtinib' of Supplementary Table 1),run:Lestaurtinib_02367_R2,Plate:MR003
# [18] = compound concentrations:100 nM and 1000 nM (sheet 'Lestaurtinib' of Supplementary Table 1),run:Lestaurtinib_02438_R3,Plate:MR008
# [19] = compound concentrations:100 nM and 1000 nM (sheet 'Lestaurtinib' of Supplementary Table 1),run:Lestaurtinib_02443_R1,Plate:MR009
# [20] = compound concentrations:100 nM and 1000 nM (sheet 'Lestaurtinib' of Supplementary Table 1),run:Lestaurtinib_02443_R2,Plate:MR009
# [21] = compound concentrations:100 nM and 1000 nM (sheet 'Lestaurtinib' of Supplementary Table 1),run:Lestaurtinib_02473_R1,Plate:MR010
# [22] = compound concentrations:100 nM and 1000 nM (sheet 'Lestaurtinib' of Supplementary Table 1),run:Lestaurtinib_02473_R2,Plate:MR010
# [23] = compound concentrations:100 nM and 1000 nM (sheet 'Lestaurtinib' of Supplementary Table 1),run:Lestaurtinib_02566_R1,Plate:MR014
substance,measurement,setting,value
Lestaurtinib,potency estimated from few doses,"[1]; compound concentrations:100 nM and 1000 nM (sheet 'Lestaurtinib' of Supplementary Table 1),run:Lestaurtinib_02339_R2,Plate:MR001",1510 nM
same,potency estimated from few doses,"[1]; compound concentrations:100 nM and 1000 nM (sheet 'Lestaurtinib' of Supplementary Table 1),run:Lestaurtinib_02407_R1,Plate:MR005",1540 nM
same,potency estimated from few doses,[1]; [5],1350 nM
same,potency estimated from few doses,[1]; [6],946 nM
same,potency estimated from few doses,"[1]; compound concentrations:100 nM and 1000 nM (sheet 'Lestaurtinib' of Supplementary Table 1),run:Lestaurtinib_02473_R3,Plate:MR010",958 nM
same,potency estimated from few doses,[1]; [7],671 nM
same,potency estimated from few doses,[1]; [8],1530 nM
same,potency estimated from few doses,"[1]; compound concentrations:100 nM and 1000 nM (sheet 'Lestaurtinib' of Supplementary Table 1),run:Lestaurtinib_02577_R3,Plate:MR016",1360 nM
same,potency estimated from few doses,[1]; [9],1580 nM
same,potency estimated from few doses,[1]; [10],1460 nM
same,potency estimated from few doses,[1]; [11],1420 nM
same,potency estimated from few doses,[1]; [12],1240 nM
same,potency estimated from few doses,"[2]; compound concentrations:100 nM and 1000 nM (sheet 'Lestaurtinib' of Supplementary Table 1),run:Lestaurtinib_02339_R3,Plate:MR001",1400 nM
same,potency estimated from few doses,[2]; [13],1630 nM
same,potency estimated from few doses,[2]; [14],1670 nM
same,potency estimated from few doses,"[2]; compound concentrations:100 nM and 1000 nM (sheet 'Lestaurtinib' of Supplementary Table 1),run:Lestaurtinib_02407_R2,Plate:MR005",1670 nM
same,potency estimated from few doses,[2]; [6],2020 nM
same,potency estimated from few doses,[2]; [15],1830 nM
same,potency estimated from few doses,"[2]; compound concentrations:100 nM and 1000 nM (sheet 'Lestaurtinib' of Supplementary Table 1),run:Lestaurtinib_02601_R1,Plate:MR018",1350 nM
same,potency estimated from few doses,[2]; [16],1590 nM
same,potency estimated from few doses,[2]; [12],1370 nM
same,potency estimated from few doses,"[2]; compound concentrations:100 nM and 1000 nM (sheet 'Lestaurtinib' of Supplementary Table 1),run:Lestaurtinib_03260_R1,Plate:MR033",914 nM
same,potency estimated from few doses,"[2]; compound concentrations:100 nM and 1000 nM (sheet 'Lestaurtinib' of Supplementary Table 1),run:Lestaurtinib_03260_R3,Plate:MR033",157 nM
same,potency estimated from few doses,"[3]; compound concentrations:100 nM and 1000 nM (sheet 'Lestaurtinib' of Supplementary Table 1),run:Lestaurtinib_02364_R1,Plate:MR002",130 nM
same,potency estimated from few doses,"[3]; compound concentrations:100 nM and 1000 nM (sheet 'Lestaurtinib' of Supplementary Table 1),run:Lestaurtinib_02364_R3,Plate:MR002",175 nM
same,potency estimated from few doses,[3]; [17],153 nM
same,potency estimated from few doses,"[3]; compound concentrations:100 nM and 1000 nM (sheet 'Lestaurtinib' of Supplementary Table 1),run:Lestaurtinib_02367_R3,Plate:MR003",240 nM
same,potency estimated from few doses,"[3]; compound concentrations:100 nM and 1000 nM (sheet 'Lestaurtinib' of Supplementary Table 1),run:Lestaurtinib_02407_R3,Plate:MR005",176 nM
same,potency estimated from few doses,[3]; [5],88.2 nM
same,potency estimated from few doses,"[3]; compound concentrations:100 nM and 1000 nM (sheet 'Lestaurtinib' of Supplementary Table 1),run:Lestaurtinib_02422_R2,Plate:MR006",4.49 nM
same,potency estimated from few doses,"[3]; compound concentrations:100 nM and 1000 nM (sheet 'Lestaurtinib' of Supplementary Table 1),run:Lestaurtinib_02422_R3,Plate:MR006",115 nM
same,potency estimated from few doses,"[3]; compound concentrations:100 nM and 1000 nM (sheet 'Lestaurtinib' of Supplementary Table 1),run:Lestaurtinib_02437_R1,Plate:MR007",132 nM
same,potency estimated from few doses,"[3]; compound concentrations:100 nM and 1000 nM (sheet 'Lestaurtinib' of Supplementary Table 1),run:Lestaurtinib_02437_R2,Plate:MR007",160 nM
same,potency estimated from few doses,[3]; [18],124 nM
same,potency estimated from few doses,[3]; [19],154 nM
same,potency estimated from few doses,[3]; [20],115 nM
same,potency estimated from few doses,[3]; [6],133 nM
same,potency estimated from few doses,[3]; [21],93.7 nM
same,potency estimated from few doses,[3]; [22],131 nM
same,potency estimated from few doses,"[3]; compound concentrations:100 nM and 1000 nM (sheet 'Lestaurtinib' of Supplementary Table 1),run:Lestaurtinib_02482_R3,Plate:MR011",170 nM
same,potency estimated from few doses,"[3]; compound concentrations:100 nM and 1000 nM (sheet 'Lestaurtinib' of Supplementary Table 1),run:Lestaurtinib_02487_R2,Plate:MR012",196 nM
same,potency estimated from few doses,[3]; [15],84.6 nM
same,potency estimated from few doses,[3]; [23],131 nM
same,potency estimated from few doses,"[3]; compound concentrations:100 nM and 1000 nM (sheet 'Lestaurtinib' of Supplementary Table 1),run:Lestaurtinib_02566_R3,Plate:MR014",151 nM
same,potency estimated from few doses,[3]; [7],130 nM
same,potency estimated from few doses,"[3]; compound concentrations:100 nM and 1000 nM (sheet 'Lestaurtinib' of Supplementary Table 1),run:Lestaurtinib_02572_R2,Plate:MR015",137 nM
same,potency estimated from few doses,[3]; [8],206 nM
same,potency estimated from few doses,[3]; [9],202 nM
same,potency estimated from few doses,"[3]; compound concentrations:100 nM and 1000 nM (sheet 'Lestaurtinib' of Supplementary Table 1),run:Lestaurtinib_02601_R2,Plate:MR018",232 nM
same,potency estimated from few doses,"[3]; compound concentrations:100 nM and 1000 nM (sheet 'Lestaurtinib' of Supplementary Table 1),run:Lestaurtinib_02606_R2,Plate:MR019",69.6 nM
same,potency estimated from few doses,"[3]; compound concentrations:100 nM and 1000 nM (sheet 'Lestaurtinib' of Supplementary Table 1),run:Lestaurtinib_02606_R3,Plate:MR019",167 nM
same,potency estimated from few doses,"[3]; compound concentrations:100 nM and 1000 nM (sheet 'Lestaurtinib' of Supplementary Table 1),run:Lestaurtinib_02624_R1,Plate:MR020",235 nM
same,potency estimated from few doses,"[3]; compound concentrations:100 nM and 1000 nM (sheet 'Lestaurtinib' of Supplementary Table 1),run:Lestaurtinib_02624_R2,Plate:MR020",113 nM
same,potency estimated from few doses,"[3]; compound concentrations:100 nM and 1000 nM (sheet 'Lestaurtinib' of Supplementary Table 1),run:Lestaurtinib_02624_R3,Plate:MR020",160 nM
same,potency estimated from few doses,"[3]; compound concentrations:100 nM and 1000 nM (sheet 'Lestaurtinib' of Supplementary Table 1),run:Lestaurtinib_02724_R2,Plate:MR021",179 nM
same,potency estimated from few doses,"[3]; compound concentrations:100 nM and 1000 nM (sheet 'Lestaurtinib' of Supplementary Table 1),run:Lestaurtinib_02724_R3,Plate:MR021",163 nM
same,potency estimated from few doses,"[3]; compound concentrations:100 nM and 1000 nM (sheet 'Lestaurtinib' of Supplementary Table 1),run:Lestaurtinib_02741_R1,Plate:MR023",211 nM
same,potency estimated from few doses,[3]; [10],237 nM
same,potency estimated from few doses,"[3]; compound concentrations:100 nM and 1000 nM (sheet 'Lestaurtinib' of Supplementary Table 1),run:Lestaurtinib_02752_R1,Plate:MR025",146 nM
same,potency estimated from few doses,"[3]; compound concentrations:100 nM and 1000 nM (sheet 'Lestaurtinib' of Supplementary Table 1),run:Lestaurtinib_02765_R1,Plate:MR026",278 nM
same,potency estimated from few doses,[3]; [16],244 nM
same,potency estimated from few doses,"[3]; compound concentrations:100 nM and 1000 nM (sheet 'Lestaurtinib' of Supplementary Table 1),run:Lestaurtinib_02766_R1,Plate:MR027",143 nM
same,potency estimated from few doses,[3]; [11],154 nM
same,potency estimated from few doses,"[3]; compound concentrations:100 nM and 1000 nM (sheet 'Lestaurtinib' of Supplementary Table 1),run:Lestaurtinib_02768_R2,Plate:MR028",141 nM
same,potency estimated from few doses,"[3]; compound concentrations:100 nM and 1000 nM (sheet 'Lestaurtinib' of Supplementary Table 1),run:Lestaurtinib_02768_R3,Plate:MR028",135 nM
same,potency estimated from few doses,"[3]; compound concentrations:100 nM and 1000 nM (sheet 'Lestaurtinib' of Supplementary Table 1),run:Lestaurtinib_02795_R1,Plate:MR022",93.8 nM
same,potency estimated from few doses,"[3]; compound concentrations:100 nM and 1000 nM (sheet 'Lestaurtinib' of Supplementary Table 1),run:Lestaurtinib_02802_R3,Plate:MR029",22.2 nM
same,potency estimated from few doses,[3]; [12],136 nM
same,potency estimated from few doses,"[3]; compound concentrations:100 nM and 1000 nM (sheet 'Lestaurtinib' of Supplementary Table 1),run:Lestaurtinib_02896_R2,Plate:MR030",82.8 nM
same,potency estimated from few doses,"[3]; compound concentrations:100 nM and 1000 nM (sheet 'Lestaurtinib' of Supplementary Table 1),run:Lestaurtinib_03172_R3,Plate:MR031",134 nM
same,potency estimated from few doses,"[3]; compound concentrations:100 nM and 1000 nM (sheet 'Lestaurtinib' of Supplementary Table 1),run:Lestaurtinib_03252_R1,Plate:MR032",130 nM
same,potency estimated from few doses,"[3]; compound concentrations:100 nM and 1000 nM (sheet 'Lestaurtinib' of Supplementary Table 1),run:Lestaurtinib_03252_R2,Plate:MR032",25.4 nM
same,potency estimated from few doses,"[3]; compound concentrations:100 nM and 1000 nM (sheet 'Lestaurtinib' of Supplementary Table 1),run:Lestaurtinib_03260_R2,Plate:MR033",248 nM
same,potency estimated from few doses,"[4]; compound concentrations:100 nM and 1000 nM (sheet 'Lestaurtinib' of Supplementary Table 1),run:Lestaurtinib_02339_R1,Plate:MR001",2070 nM
same,potency estimated from few doses,[4]; [13],825 nM
same,potency estimated from few doses,[4]; [17],1420 nM
same,potency estimated from few doses,[4]; [14],579 nM
same,potency estimated from few doses,"[4]; compound concentrations:100 nM and 1000 nM (sheet 'Lestaurtinib' of Supplementary Table 1),run:Lestaurtinib_02381_R2,Plate:MR004",1760 nM
same,potency estimated from few doses,"[4]; compound concentrations:100 nM and 1000 nM (sheet 'Lestaurtinib' of Supplementary Table 1),run:Lestaurtinib_02381_R3,Plate:MR004",2000 nM
same,potency estimated from few doses,[4]; [5],1620 nM
same,potency estimated from few doses,"[4]; compound concentrations:100 nM and 1000 nM (sheet 'Lestaurtinib' of Supplementary Table 1),run:Lestaurtinib_02438_R2,Plate:MR008",1630 nM
same,potency estimated from few doses,[4]; [18],1400 nM
same,potency estimated from few doses,[4]; [19],1540 nM
same,potency estimated from few doses,[4]; [20],1360 nM
same,potency estimated from few doses,[4]; [21],1690 nM
same,potency estimated from few doses,[4]; [22],1430 nM
same,potency estimated from few doses,[4]; [23],656 nM
